# In PubChem BioAssay (NCATS):
# Records with an inconclusive call do not appear. Where a call stands in place of a potency, no number is given. Unmarked numbers belong to inactive results. Active and inactive are the calls of the source. Calls come from the whole dose curve; as a rule, active = well fitted cell-killing curve with a large enough effect; inconclusive = small, poorly fitted or top-dose-only effect, or effect the other way; inactive = no such curve, though single readings can be large or run the other way.
# Columns and labels:
# [1] = Viability qHTS for spleen associated tyrosine kinase inhibitor (SYKi) naive MV4-11 cells (AID 1963823); note: nearly all actives have a fitted effect of over 40% in size
# Method in brief: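 Compounds were dispensed acoustically onto plates, MV4-11 cells (SYKi-naive) added at 500 per well, and plates incubated 72 hr at 37 C. CellTiter-Glo was added and luminescence measured after 10 min.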
# [2] = Viability qHTS for spleen associated tyrosine kinase inhibitor (SYKi) drug resistant MV4-11 cells (AID 1963824); note: nearly all actives have a fitted effect of over 35% in size
# Method in brief: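 SYK-inhibitor-resistant MV4-11 AML cells were seeded at 500 per well onto compound and cultured 72 hours (37 °C, 5% CO2). CellTiter-Glo was then added, and after 10 min at room temperature, luminescence gave viability.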
# Potency is the fitted concentration of half-maximal effect.
Structure (SMILES),Potency [1],Potency [2],viability (% of control) [1],"viability, % of control [2]"
C=C(CCO)C(=O)OCC1OCC(OC(=O)C(=C)CCO[C@@H]2O[C@H](CO)[C@@H](O)[C@H](O)[C@H]2O)C(O)C1O (some centres not stated),inactive,inactive,–,–
CC1OC2OC(=O)C3(C)CC4=C(CO)C5=C(CC(=O)C4(C)C(C1=O)C23)C(C)(C)OC(=O)C5 (configuration not stated),inactive,inactive,–,–
C=C[C@H]1[C@H](O[C@@H]2O[C@H](CO)[C@@H](O)[C@H](O)[C@H]2O)OC=C(C(=O)OC)[C@H]1CCO,inactive,inactive,–,–
CCC(C)(OC(C)=O)C(=O)O[C@H]1[C@H](OC(C)=O)[C@]2(CO)[C@H](O)[C@H](O)[C@]3(C)C(=CCC4[C@@]5(C)CC[C@H](O[C@@H]6O[C@H](C(=O)O)[C@@H](O)[C@H](O[C@@H]7OC[C@H](O)[C@H](O[C@@H]8OC[C@H](O)[C@H](O)[C@H]8O)[C@H]7O)[C@H]6O[C@@H]6O[C@H](CO)[C@@H](O)[C@H](O)[C@H]6O)C(C)(C)C5CC[C@]43C)[C@@H]2CC1(C)C (some centres not stated),2750 nM (active),2450 nM (active),–,–
CO[C@H]1/C=C/C=C/C=C/C[C@H](OC(=O)[C@@H](C)NC(=O)C2CCCCC2)[C@H](C)[C@@H](O)/C(C)=C/CCc2cc(O)cc(c2)NC(=O)C1,96.8 nM (active),109 nM (active),–,–
COC1CC(O[C@H]2CC[C@@]3(C)C(CCC4C3[C@H](OC(C)=O)[C@@H](OC(=O)/C=C/c3ccccc3)[C@]3(C)C(C(C)=O)CC[C@]43O)C2)OC(C)C1OC1CC(OC)C(OC2CC(OC)C(OC3OC(C)C(OC4OC(CO)C(O)C(O)C4O)C(OC)C3O)C(C)O2)C(C)O1 (some centres not stated),–,–,48.3% [at 9.25 µM],45.7% [at 9.25 µM]
